Only a selection was taken, and hits are over-represented in it overall.
ERK EGF inh: blocks ERK signaling stimulated by EGF; HEK293-V1b, EGF-stimulated phospho-ERK AlphaScreen; Potency, µM (top dose mostly 11.5 µM), inactives show at the top dose activity change, negative = inhibition, most hits filed as inhibitors; actives 0.41% (n = 130,000); AID 1454;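 note: potency is the fitted concentration of half-maximal effect; plate controls were stimulated vehicle wells for no effect and unstimulated vehicle basal for full effect; nearly all actives have a fitted effect of over 55% in size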
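HEK293 cells stably expressing V1b receptor, serum-reduced (1% FBS) overnight, pretreated 30 min with compound, then stimulated 5 min with 25 nM EGF; phospho-ERK detected by AlphaScreen SureFire. AC50 from Hill fits, normalized to DMSO and EGF.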
ERK pERK EGF: confirmation of ERK pathway inhibitors under EGF stimulation | HEK293 EGF-stimulated ERK phosphorylation, AlphaScreen | shares compounds with ERK EGF inh | AID 1725 | actives 60% (n = 60) | Potency, µM (series often up to 57.5 µM), without a hit: at the top dose activity change, negative = inhibition, hits mostly inhibitors
c-Raf inh: c-Raf inhibition, ERK pathway follow-up; 70 tested, under 10 active; activity change, negative = inhibition, % at 76.9 µM; shares compounds with ERK EGF inh; c-Raf kinase inhibition, homogeneous biochemical assay
MEK1 kinase inh: MEK1 (human) kinase inhibition. shares compounds with ERK EGF inh. homogeneous MEK kinase activity assay, ERK pathway. Potency, µM (doses to about 76.9 µM), for the others: top-dose activity change, negative = inhibition, hits mostly inhibitors. 70 tested, under 10 active. AID 1732
* marks the source's active call; other numbers are inactive results; ? = inconclusive; · = not tested or not shown; [ ] = remark or other dose. Calls come from the whole dose curve; as a rule, active = well fitted curve in the direction sought with a large enough effect; inconclusive = small, poorly fitted or top-dose-only effect, or another doubt; inactive = no such curve, though single readings can be large; an effect the other way counts as inactive or inconclusive.

SMILES	ERK EGF inh	c-Raf inh	MEK1 kinase inh	others
NC(N)=Nc1nc(CSCC/C(N)=N\S(N)(=O)=O)cs1	21.0%	·	·
CC1(C)OC(c2ccccc2)=C/C(=C/C=C2C(=O)c3ccccc3C2=O)O1	?	-12.1	-6.6%	ERK pERK EGF=?
Cn1nc(-c2ccc(Cl)cc2)nc2c(=O)n(C)c(=O)nc1-2	?	?	?	ERK pERK EGF=?
Cc1cccc(Nc2ncnc3ccc(Br)cc23)c1	1.78µM*	·	·
COc1ccc(C2c3ccc4ccccc4c3Oc3ncn(CCCO)c(=N)c32)cc1 (configuration not stated)	39.8µM*	·	·
COC(=O)[C@H](Cc1ccccc1)NC(=O)O[C@@H]1Cc2cc(OC)ccc2O[C@H]1c1cccc(OC)c1	-7.7%	·	·
CC(/C=C/c1ccccc1)=N\Nc1ccccc1[N+](=O)[O-]	7.94µM*	-3.0	-5.5%	ERK pERK EGF=8.91µM*
COc1ccc(NC(=S)NN(C)C(=S)Nc2ccc(OC)cc2)cc1	-6.2%	·	·
NCCC[C@@H](CC(=O)N[C@@H]1CCCC[C@H]1C(=O)N[C@H](CC(=O)N[C@@H](CCC(=O)O)CC(=O)O)Cc1ccccc1)NC(=O)C[C@H](Cc1ccccc1)NC(=O)[C@@H]1CCCC[C@H]1N	-6.0%	·	·
Cc1nn(CC(=O)NCc2ccccc2F)c(C)c1[N+](=O)[O-]	-4.6%	·	·
COc1cc(OC)c2c(=O)c(-c3ccccc3)coc2c1	22.3%	·	·
CCN(CC)S(=O)(=O)c1cccc(NC(=O)c2cncc(Br)c2)c1	-7.4%	·	·
CC(C)NC(=O)N1CCCC2(CCN(C(=O)c3cc(C(F)(F)F)cc(C(F)(F)F)c3)CC2)C1	18.5%	·	·
CNC(=O)[C@H]1O[C@H](n2cnc3c(NCc4cccc(I)c4)ncnc32)[C@@H](O)[C@@H]1O	-6.5%	·	·
CCOc1ccc(/C(O)=C2/C(=O)C(=O)N(c3ncccn3)C2c2ccccc2)cc1 (configuration not stated)	·	4.2	0.4%	ERK pERK EGF=-5.7%
CCC1=C2CC[C@H]3C(=O)NC(=O)[C@H]3[C@H]2[C@@]2(C)C(=NCC(=O)OC)OC(=O)N2C1=O	-0.5%	·	·
CN1CCCC2(CCN(C(=O)c3cnccn3)CC2)C1	-2.7%	·	·
CC(C)N=C(N)/N=C(\N)Nc1ccc(Cl)cc1	7.9%[25.7 µM]	·	·
COc1ccc2c(c1)O[C@H](c1ccc3c(c1)OCO3)[C@@H](OC(=O)NS(=O)(=O)c1ccc(C)cc1)C2=O	-9.3%	·	·
CCOC(=O)C1(CCOc2ccccc2)CCN(Cc2ccc(-n3cccn3)cc2)CC1	-3.6%	·	·
Cc1ccc(C(=O)OCC(=O)c2c[nH]c3ccccc23)cc1	4.6%	·	·

Source: PubChem
